KB-V1 cytotox: KB-V1 MDR subline cytotoxicity. KB-V1 MDR cells viability, CellTiter-Glo, 72 h. Potency, µM (titrated, usually from 46.1 µM), actives largely listed as cytotoxic. 3.4% of 400,000 active; further: nearly all actives have a fitted effect of over 60% in size
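KB-V1, DMEM (no phenol red) + 10% FBS; cpd pin-transferred, titration series; 72 h, 37 degrees C; CellTiter-Glo, luminescence. Data normalized, curve-fit.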
TDP1 cell noCPT: qHTS for Inhibitors of human tyrosyl-DNA phosphodiesterase 1 (TDP1): qHTS in cells in absence of CPT; Potency, µM (series often up to 46.2 µM), for inactives: at the top dose activity change, negative = growth inhibition, actives largely listed as inhibitors; 15% of 420,000 active; DT40 Tdp1-/- hTDP1 cells, no CPT, ATP luminescence, 48 h; AID 686978, 2013; further: nearly all actives have a fitted effect of over 55% in size
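Chicken DT40 Tdp1-/- cells complemented with human TDP1, screened without camptothecin (DMSO vehicle only), 400 cells/well. Compounds pin-transferred, cells incubated at 37 °C for at least 48 hr. Growth read as ATP-dependent luminescence (CellTiter-Glo, 30 min at RT).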
KB-3-1 cytotox: kills parental KB-3-1 adenocarcinoma cells; Potency, µM (titrated, usually from 46.1 µM), actives largely listed as cytotoxic; AID 1347075; 1.4% of 400,000 active; KB-3-1 viability, CellTiter-Glo ATP luminescence, 72 h; further: nearly all actives have a fitted effect of over 60% in size
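Here the drug-naive KB-3-1 line serves as comparator for MDR sub-line selectivity; cells received compound titrations, 72 h at 37 °C, then CellTiter-Glo readout.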
DT40 TDP1 CPT: DT40-hTDP1 cell growth loss with CPT; AID 686979; chicken DT40 Tdp1-/-;hTDP1 cells + 20 nM CPT, ATP luminescence, 48 h; 12% of 420,000 active; Potency, µM (highest dose often 46.2 µM), inactives show top-dose activity change, negative = growth inhibition, usual class: inhibitors; further: nearly all actives have a fitted effect of over 55% in size
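Chicken DT40 Tdp1-/- cells complemented with human TDP1, 400 cells/well, exposed to compounds plus 20 nM camptothecin for at least 48 h at 37 C; viability read as ATP content by CellTiter-Glo luminescence.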
HT1080 IDH1KD tx: kills HT-1080 cells with IDH1 knockdown | Potency, µM (doses to about 46.1 µM), for inactives: at the top dose activity, negative = toxicity, usual class: cytotoxic | HT-1080 IDH1 knockdown viability, ATP luminescence, 48 h | 2% of 360,000 active | AID 686971;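 further: 0% = DMSO wells and -100% = cell-free medium wells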
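Using the IDH1-knockdown HT-1080 line run in the same batch and compound series as the NT line, viability after 48 h at 37 °C was determined by CellTiter-Glo luminescence and expressed as % activity.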
HT1080-NT tox: kills 2HG-producing HT-1080-NT fibrosarcoma cells; HT-1080-NT fibrosarcoma viability, CellTiter-Glo ATP luminescence, 48 h; 1.6% of 360,000 active; Potency, µM (highest dose often 46.1 µM), without a hit: top-dose activity, negative = less viability, actives largely listed as cytotoxic;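 further: NT is the 2HG producing partner of a matched IDH1 knockdown line; 0% = DMSO-treated cells and -100% = media-only wells without cells; nearly all actives have a fitted effect of over 55% in size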
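HT-1080-NT; 750 cells/well; 5% FBS RPMI; 48 h compound, 37 degrees C; CellTiter-Glo luminescence; curve fitting and curve-class assignment.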
An asterisk follows results filed as active; [ ] = another dose, or the depositor's remark. Only some compounds are listed: those with a hit (about 19% of all), similar ones and a draw of the others. The call rests on the fitted dose curve; in most records, active means well fitted curve in the direction sought with a large enough effect; inconclusive means small, poorly fitted or top-dose-only effect, or another doubt; inactive means no such curve, though single readings can be large; an effect the other way counts as inactive or inconclusive. Unless noted, on the % scale 0 is the no-effect control and ±100 the full control effect; potency means the concentration at half of the fitted maximal effect.

How did Fc1ccc2c(c1)c1n[nH]c(=S)nc1n2CCc1ccccc1 do in these assays?
KB-V1 cytotox: inactive; TDP1 cell noCPT: inconclusive; KB-3-1 cytotox: inconclusive; DT40 TDP1 CPT: inconclusive; HT1080 IDH1KD tx: -10.3%; HT1080-NT tox: -4.6%

Results for CC(C)C[C@H](NC(=O)OCC1c2ccccc2-c2ccccc21)C(=O)O ?
KB-V1 cytotox: inactive; TDP1 cell noCPT: -12.8%; KB-3-1 cytotox: inactive; DT40 TDP1 CPT: -3.0%; HT1080 IDH1KD tx: 6.9%; HT1080-NT tox: 10.7%

Results for Cc1ccc(NC(=O)CS(=O)CC(=O)NC(C)CCc2ccco2)cc1Cl (stereo unspecified) ?
KB-V1 cytotox: inactive; TDP1 cell noCPT: inconclusive; KB-3-1 cytotox: inactive; DT40 TDP1 CPT: -17.3%; HT1080 IDH1KD tx: -6.4%; HT1080-NT tox: -3.4%

What do the screens show for `COCCNS(=O)(=O)c1cc(-c2nn(C)c(=O)c3ccccc23)ccc1C`?
KB-V1 cytotox: inconclusive; TDP1 cell noCPT: inconclusive; KB-3-1 cytotox: inactive; DT40 TDP1 CPT: 3.7%; HT1080 IDH1KD tx: -11.2%; HT1080-NT tox: -19.7%

How did Cc1cc(C)nc(N=Nc2c(O)n(Cc3ccc(Cl)cc3)c3ccccc23)n1 do in these assays?
KB-V1 cytotox: inconclusive; TDP1 cell noCPT: 18.4µM*; KB-3-1 cytotox: inconclusive; DT40 TDP1 CPT: inconclusive; HT1080 IDH1KD tx: -26.0%; HT1080-NT tox: -23.7%

What do the screens show for `Cc1ccc(N=C2NC(=O)/C(=C\c3ccco3)S2)cc1`?
KB-V1 cytotox: inactive; TDP1 cell noCPT: inconclusive; KB-3-1 cytotox: inactive; DT40 TDP1 CPT: -29.2%; HT1080 IDH1KD tx: 3.7%; HT1080-NT tox: 3.0%

What do the screens show for `CC1=NOC(=O)/C1=C\c1ccc(-c2ccc(Cl)cc2Cl)o1`?
KB-V1 cytotox: inconclusive; TDP1 cell noCPT: 11.6µM*; KB-3-1 cytotox: inconclusive; DT40 TDP1 CPT: 13µM*; HT1080 IDH1KD tx: inconclusive; HT1080-NT tox: inconclusive

Results for CC(=O)C1=C(O)C(=O)N(c2ccc(S(N)(=O)=O)cc2)C1c1cccc([N+](=O)[O-])c1 (stereo unspecified) ?
KB-V1 cytotox: inactive; TDP1 cell noCPT: 6.4%; KB-3-1 cytotox: inactive; DT40 TDP1 CPT: -20.2%; HT1080 IDH1KD tx: -1.2%; HT1080-NT tox: 1.4%

Results for CCOc1ccc(NC(=S)N(CCc2c(C)[nH]c3ccccc23)Cc2ccco2)cc1 ?
KB-V1 cytotox: inactive; TDP1 cell noCPT: inconclusive; KB-3-1 cytotox: inactive; DT40 TDP1 CPT: 13µM*; HT1080 IDH1KD tx: -24.6%; HT1080-NT tox: -23.9%

What do the screens show for `COc1ccc2c(c1)C1=NN(/C(C)=C\C(C)=O)C(c3ccccc3)C1CC2` (stereo unspecified)?
KB-V1 cytotox: inactive; TDP1 cell noCPT: inconclusive; KB-3-1 cytotox: inactive; DT40 TDP1 CPT: 18.4µM*; HT1080 IDH1KD tx: -21.3%; HT1080-NT tox: -24.6%

Results for O=C(Nc1cccs1)Nc1ccc(Br)cc1F ?
KB-V1 cytotox: inactive; TDP1 cell noCPT: 20.6µM*; KB-3-1 cytotox: inactive; DT40 TDP1 CPT: inconclusive; HT1080 IDH1KD tx: inconclusive; HT1080-NT tox: inconclusive

Results for CN(c1cccc(NC(=O)c2ccc(Cl)c(S(=O)(=O)Nc3ccccc3)c2)c1)S(C)(=O)=O ?
KB-V1 cytotox: inactive; TDP1 cell noCPT: 16.4µM*; KB-3-1 cytotox: inactive; DT40 TDP1 CPT: inconclusive; HT1080 IDH1KD tx: inconclusive; HT1080-NT tox: inconclusive

Results for Cc1c2cnn(CC(=O)NCc3ccc(F)cc3)c(=O)c2c(C)n1Cc1cccc(Cl)c1 ?
KB-V1 cytotox: inconclusive; TDP1 cell noCPT: 4.11µM*; KB-3-1 cytotox: inconclusive; DT40 TDP1 CPT: 4.11µM*

What do the screens show for `Cc1ccc(NNC(=O)c2ccno2)c(C)c1`?
KB-V1 cytotox: inactive; TDP1 cell noCPT: 18.4µM*; KB-3-1 cytotox: inactive; DT40 TDP1 CPT: 2.6%; HT1080 IDH1KD tx: 7.31µM*; HT1080-NT tox: 5.8µM*

How did CCOc1ccc(C(CCc2ccccc2)NC(=O)c2ccccc2F)cc1OCC (stereo unspecified) do in these assays?
KB-V1 cytotox: inconclusive; TDP1 cell noCPT: inconclusive; KB-3-1 cytotox: inactive; DT40 TDP1 CPT: 35.5µM*; HT1080 IDH1KD tx: -23.2%; HT1080-NT tox: 12.7%

How did NC(=O)CC(NC(=O)Cc1cccc2ccccc12)c1ccc(NCCc2ccc(F)cc2)c([N+](=O)[O-])c1 (stereo unspecified) do in these assays?
KB-V1 cytotox: inactive; TDP1 cell noCPT: inconclusive; KB-3-1 cytotox: inactive; DT40 TDP1 CPT: inconclusive; HT1080 IDH1KD tx: 2.0%; HT1080-NT tox: 10.4%

Results for NC(=O)c1cnn2c(C(F)(F)F)cc(-c3ccccc3)nc12 ?
KB-V1 cytotox: inconclusive; TDP1 cell noCPT: inconclusive; KB-3-1 cytotox: inactive; DT40 TDP1 CPT: inconclusive; HT1080 IDH1KD tx: -3.6%[9.24 µM]; HT1080-NT tox: -11.6%

Results for Cc1cnc(NC(=O)c2c(-c3ccccc3)noc2C)s1 ?
KB-V1 cytotox: inactive; TDP1 cell noCPT: 4.2%; KB-3-1 cytotox: inactive; DT40 TDP1 CPT: -22.9%; HT1080 IDH1KD tx: -9.1%; HT1080-NT tox: -3.9%

How did Cc1nc(N)sc1-c1csc(Nc2cc(N(C)C)ccc2Cl)n1 do in these assays?
KB-V1 cytotox: inconclusive; TDP1 cell noCPT: 13µM*; KB-3-1 cytotox: inactive; DT40 TDP1 CPT: 7.31µM*; HT1080 IDH1KD tx: 1.1%; HT1080-NT tox: 2.5%

Results for O=C(c1ccc(S(=O)(=O)c2ccccc2)cc1)N1CCc2ccccc2C1 ?
KB-V1 cytotox: 18.4µM*; TDP1 cell noCPT: inconclusive; KB-3-1 cytotox: inactive; DT40 TDP1 CPT: inconclusive; HT1080 IDH1KD tx: -2.2%; HT1080-NT tox: -11.5%

What do the screens show for `O=C1C2CC=CCC2C(=O)N1c1ccc(OCC(O)Cn2nnc3ccccc32)cc1` (stereo unspecified)?
KB-V1 cytotox: 14.6µM*; TDP1 cell noCPT: 23.1µM*; KB-3-1 cytotox: inconclusive; DT40 TDP1 CPT: inconclusive; HT1080 IDH1KD tx: -1.0%; HT1080-NT tox: 0.6%

Results for CCC(Br)C(=O)Nc1ccc(OC)cc1 (stereo unspecified) ?
KB-V1 cytotox: inactive; TDP1 cell noCPT: -13.7%; KB-3-1 cytotox: inactive; DT40 TDP1 CPT: -27.0%; HT1080 IDH1KD tx: -8.6%; HT1080-NT tox: -3.1%

Results for CCOC(=O)C1(C)CCCCCN1C(=O)c1ccc(N(C)C)cc1 (stereo unspecified) ?
KB-V1 cytotox: inactive; TDP1 cell noCPT: 20.6µM*; KB-3-1 cytotox: inactive; DT40 TDP1 CPT: inconclusive; HT1080 IDH1KD tx: 12.7%; HT1080-NT tox: 21.0%

What do the screens show for `CN1C(=O)NC2(O)C(=O)c3ccccc3C12O` (stereo unspecified)?
KB-V1 cytotox: inactive; TDP1 cell noCPT: 10.3µM*; KB-3-1 cytotox: inactive; DT40 TDP1 CPT: 11.6µM*; HT1080 IDH1KD tx: inconclusive; HT1080-NT tox: 2.5%

Source: PubChem BioAssay (National Center for Advancing Translational Sciences (NCATS))
